For 40 compounds, Potency results are on record in PubChem BioAssay (Tox21).

The structures appear in SMILES notation. Values joined by “and” are separate entries in the source; they are usually repeats but may differ in a detail not shown here. Equal values may be shown once. Records with an inconclusive call do not appear. Entries that show only a call come without a potency. The source holds several records for some structures; these can differ, active in one and inactive in another. Active and inactive are the calls of the source. Calls follow the shape of the dose curve; as a rule, active = well fitted cell-killing curve with a large enough effect in the repeat runs; inconclusive = weak or mixed curves, or effect the other way; inactive = flat fitted curve, though single readings scatter.
Potency is read from the fitted curve at half-maximal effect.

A short description of this assay: qHTS RealTime-Glo MT Cell Viability Assay in HEK293 cells - 32 hour (AID 1224868). Also: nearly all actives have a fitted effect of over 50% in size. The settings on record: RealTime-Glo luminescence; series mostly up to 76.8 µM. An excerpt:
National Center for Advancing Translational Sciences [NCATS]
NIH Chemical Genomics Center [NCGC]
U.S. Environmental Protection Agency [EPA]
National Institutes of Environmental Health Sciences [NIEHS]
National Toxicology Program [NTP]
U.S. Food and Drug Administration [FDA]
Measure of cell viability is critical in the cell-base assay. Analysis of cell viability is necessary for the characterization of cell responses to cytotoxic drugs and environmental stress. A RealTime-Glo MT Cell Viability Assay to monitor cell viability in real time of continues cell culture during 40 hours of compound treatment was used to screen Tox21 10K library compounds in Hek293 cells. The RealTime-Glo MT Cell Viability Assay is a nonlytic, homogeneous, bioluminescent method to measure cell viability in real time using a simple, plate-based method. The assay involves adding NanoLuc luciferase and a cell-permeant prosubstrate to cells in culture. Viable cells reduce the proprietary prosubstrate to generate a substrate for NanoLuc luciferase. This substrate diffuses from cells into the surrounding culture medium, where it is rapidly used by the NanoLuc Enzyme to produce a luminescent signal. The signal correlates with the number of viable cells, making the assay well suited for cytotoxicity studies.
Tox21 Assay Protocol Summary:
The mixture of Hek293 cell suspension and reagents were dispensed at 600cells/6 ul/well in 1536-well tissue culture treated black solid bottom plates using a Multidrop dispenser. After the assay plates were incubated at a 37 C/5% CO2 incubator for 5 hours, 23 nL of compounds dissolved in DMSO, positive and negative controls was transferred to the assay plate by a pintool work station. The plates were incubated at 37 C for 40 hours. The luminescence intensity were measured at 0h, 8h, 16h, 24h, 32h and 40h time points using ViewLux plate reader during compound treatment.
On the technique in general: qHTS replaces the single test concentration by a dilution series.
`COCCOC(=O)c1ccccc1C(=O)OCCOC`: the Potency entry was “inactive”.

On to `CCO[Si](CCCN)(OCC)OCC`, for which the Potency entry is “inactive”.

Take `c1ccc2c(c1)Cc1ccccc1-2`: the Potency result is “inactive”.

Regarding `CCCCCCCO`, the Potency entry was “inactive”.

For `CC(=O)CCC=C(C)C`, the Potency result was “inactive”.

In the case of `O=C(O)CCCCCCCCC(=O)O`, the Potency result is “inactive”.

For the compound `c1ccc(Oc2ccccc2)cc1`, the Potency entry was “inactive”.

On to `CCCCCCCCCCN`, for which the Potency result is “inactive”.

For the compound `CCCCCCO`, the Potency entry is “inactive”.

`CC(C)(Oc1ccc(CCNC(=O)c2ccc(Cl)cc2)cc1)C(=O)O`: the Potency entry is “inactive”.

As to `C=CC(C)CCCC(C)(C)O` (stereo not given), the Potency result is “inactive”.

With `CC(=O)CC(C)(C)O`, the Potency entry is “inactive”.

For the compound `CN(C)c1ccc(Cc2ccc(N(C)C)cc2)cc1`, the Potency is 22 µM (active) and 21.9 µM (active).

In the case of `CC1(C)OC[C@@H]2O[C@@]3(C(=O)O)OC(C)(C)O[C@H]3[C@@H]2O1`, the Potency result is “inactive”.

For the compound `C=CCc1ccc(OC)c(OC)c1`, the Potency entry is “inactive”.

For the compound `C=C(C)C(=O)OCC(C)C`, the Potency result is “inactive”.

For `CC(=O)OCCOC(C)=O`, the Potency entry is “inactive”.

In the case of `O=C1CCCC1`, the Potency entry was “inactive”.

For `C=C(C)[C@H]1CC=C(C)C(=O)C1`, the Potency result is “inactive”.

On to `OCc1cccc(Oc2ccccc2)c1`, for which the Potency entry was “inactive”.

Turning to `CCCOC(=O)c1ccccc1`, the Potency entry was “inactive”.

For the compound `COC(=O)CCCC(=O)OC`, the Potency result is “inactive”.

For `CC(=O)OCc1ccccc1`, the Potency result is “inactive”.

Turning to `NCCNCCN`, the Potency result was “inactive”.

As for `C=C(C)CNCC`, the Potency result was “inactive”.

Turning to `CC(C)OC(=O)COc1ccc(Cl)cc1Cl`, the Potency result is “inactive”.

`Cc1ccc2ncccc2c1`: the Potency entry is “inactive”.

In the case of `CSc1ccc(Cl)cc1`, the Potency entry is “inactive”.

Consider `Cc1ccc([N+](=O)[O-])cc1S(=O)(=O)O`, for which the Potency result is “inactive”.

On to `CCCCCCCCCCCCCCCCO`, for which the Potency entry was “inactive”.

As to `CC(=O)OC1CC(C)OC(C)O1` (stereo not given), the Potency entry was “inactive”.

For `O=S(=O)(O)c1ccccc1`, the Potency result is “inactive”.

As for `CC(O)CC(C)(C)O` (stereo not given), the Potency result was “inactive”.

`CCOC(=O)c1ccc(N)cc1`: the Potency result is “inactive”.

With `CC(C)CC(=O)CC(C)CC(C)C` (stereo not given), the Potency result is “inactive and 17.4 µM (active)”.

`O=C(O)c1cc2ccccc2cc1O`: the Potency result was “inactive”.

As to `CCOCC(=O)O`, the Potency result was “inactive”.

Take `O=C(O)c1ccc(C(=O)O)c(C(=O)O)c1`: the Potency entry was “inactive”.

On to `COCCCN`, for which the Potency entry is “inactive”.

For the compound `O=c1[nH]cnc2[nH]ncc12`, the Potency result is “inactive”.
